Results taken from PubChem BioAssay (Tox21).
Records with an inconclusive call do not appear. Calls of active or inactive are those of the source. Unless noted, calls come from the whole dose curve.

Key:
[1] = Nuclear factor erythroid 2-related factor 2/antioxidant responsive element (Nrf2/ARE) small molecule agonists: qHTS cell viability counter screen in human keratinocytes (AID 1919968; active = well fitted curve in the direction sought with a large enough effect in the repeat runs; an effect the other way counts as inactive or inconclusive; note: nearly all actives have a fitted effect of over 55% in size; note: potency is the fitted concentration of half-maximal effect)
Outline: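 KeratinoSens cells (HaCaT keratinocytes stably carrying an ARE-luciferase reporter) were seeded at 1,500 cells/well and rested 5 h at 37 C/5% CO2. They were then exposed to compounds in DMSO for 23 h. Viability was read by CellTiter-Fluor fluorescence after 1 h.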

[2] = Nuclear factor erythroid 2-related factor 2/antioxidant responsive element (Nrf2/ARE) small molecule agonists: luciferase reporter gene qHTS assay in human keratinocytes (AID 1919969); note: nearly all actives have a fitted effect of over 35% in size; note: potency is the fitted concentration of half-maximal effect
[3] = biological target: Gonadotropin-releasing hormone receptor (Homo sapiens) (UniProt P30968); assay: Human gonadotropin-releasing hormone receptor (GnRHR) small molecule agonists, calcium flux assay in GnRHR-HEK293 cells (AID 1920063); note: nearly all actives have a fitted effect of over 35% in size
Outline: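 HEK293 cells stably expressing human GnRHR were plated 18 h at 37 °C, loaded with calcium dye 1 h at 37 °C, then given compound in agonist mode; fluorescence (Ex/Em 480/540) read kinetically for 3 min at 1 s intervals.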

[4] = G protein-coupled receptor (GPCR) small molecule agonists, calcium flux assay: HEK293 wild type cell line counter screen (AID 1920065)
Outline: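 Cells were plated and cultured 18 h at 37 C/5% CO2, then loaded with calcium dye for 1 h at 37 C. Compounds in DMSO were pin-transferred in agonist mode, and fluorescence (Ex/Em 480/540) was read kinetically for 3 min at 1 s intervals.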

[5] = p53 small molecule agonists, cell-based qHTS assay with rat liver microsomes (AID 1963578); note: potency is the fitted concentration of half-maximal effect
Outline: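 Agonist mode in p53RE-bla reporter cells, with compounds co-incubated 16 h at 37 C alongside 0.5 mg/mL rat liver microsomes and 0.5 mg/mL NADPH (final), followed by a 2 h LiveBLAzer detection step.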

[6] = p53 small molecule agonists, cell-based qHTS assay with human liver microsomes: qHTS cell viability counter screen (AID 1963579); note: nearly all actives have a fitted effect of over 45% in size; note: potency is the fitted concentration of half-maximal effect
Outline: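 Metabolically activated exposure: compounds, human liver microsomes and NADPH (0.5 mg/mL final apiece) were added to p53RE-bla cells seeded 5 h earlier, left 16 h at 37 C, and then assessed for viability by CellTiter-Glo luminescence.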

[7] = p53 small molecule agonists, cell-based qHTS assay with rat liver microsomes: qHTS cell viability counter screen (AID 1963580); note: nearly all actives have a fitted effect of over 45% in size; note: potency is the fitted concentration of half-maximal effect
Outline: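 HCT-116 p53RE-bla, 4,000 cells/well, 5 h pre-incubation; cpd + rat liver microsomes 0.5 mg/mL + NADPH 0.5 mg/mL (final); 16 h, 37 C; CellTiter-Glo, 30 min RT; luminescence.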

[8] = p53 small molecule agonists, cell-based qHTS assay: qHTS cell viability counter screen (AID 1963581); note: nearly all actives have a fitted effect of over 45% in size; note: potency is the fitted concentration of half-maximal effect
Outline: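 p53RE-bla HCT-116 cells were exposed to compounds for 16 h at 37 C; after the beta-lactamase FRET read in the same wells, CellTiter-Glo was added and luminescence (intracellular ATP) read after 30 min at room temperature.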

[9] = biological target: 5-hydroxytryptamine receptor 2A (Homo sapiens) (UniProt P28223); assay: 5-hydroxytryptamine receptor 2A (HTR2A) small molecule agonists, cell-based qHTS assay (AID 1963587); note: nearly all actives have a fitted effect of over 30% in size; note: potency is the fitted concentration of half-maximal effect
Outline: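 Kinetic calcium-flux fluorescence (2 min, 1 sec intervals) after compound addition in agonist mode. HTR2A-CHO cells were cultured 18 h, then dye-loaded 1 h at 37 C.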

[10] = biological target: Muscarinic acetylcholine receptor M1 (Homo sapiens) (UniProt P11229); assay: Cholinergic receptor muscarinic 1 (CHRM1) small molecule antagonists, cell-based qHTS assay (AID 1963588); note: nearly all actives have a fitted effect of over 40% in size
Outline: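 CHRM1-CHO calcium-flux assay, antagonist mode. Cells were seeded 18 h, dye-loaded 1 h at 37 C and given compound for 5 min at RT, then acetylcholine was added at 50nM. FDSS fluorescence was read 3 min; 15 concentrations, three runs.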

[11] = biological target: Muscarinic acetylcholine receptor M1 (Homo sapiens) (UniProt P11229); assay: Cholinergic receptor muscarinic 1 (CHRM1) small molecule agonists, cell-based qHTS assay (AID 1963589); note: nearly all actives have a fitted effect of over 35% in size
Outline: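 CHO cells stably expressing human CHRM1, seeded 18 h at 37 C/5% CO2, dye-loaded 1 h at 37 C, then given compound in agonist mode; intracellular calcium fluorescence read kinetically at 1 s intervals. Fifteen concentrations, three independent runs.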

[12] = cAMP Responsive Elements (CRE) small molecule antagonists, cell-based qHTS assay (AID 1963591; active = well fitted inhibition curve with a large enough effect in the signal ratio in the repeat runs, not every such curve was filed as active; the % refers to the signal ratio)
Outline: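 CRE-bla HEK293T cells were plated 18 h at 37 °C/5% CO2, pinned with compound in DMSO, then stimulated with NKH477 at 0.25 uM final for 3 h. LiveBLAzer B/G FRET substrate was added and plates incubated 2 h at room temperature.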

[13] = biological target: Beta-2 adrenergic receptor (Homo sapiens) (UniProt P07550); assay: Adrenergic beta2 receptor (ADRB2) small molecule antagonists, cell-based qHTS assay (AID 1963592); note: series mostly up to about 92 µM; nearly all actives have a fitted effect of over 50% in size
Outline: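 Cells (CHO, stable ADRB2 overexpression) incubated 18-20hr at 37C; compounds added from DMSO; agonist mix (1nM isoproterenol, 100uM IBMX, 25uM Ro-20-1724) added; 0.5hr RT; d2-cAMP and anti-cAMP-cryptate added; 1hr RT; 665/615 nm read.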

[14] = biological target: D(2) dopamine receptor (Homo sapiens) (UniProt P14416); assay: Dopamine D2 receptor (DRD2) small molecule agonists, cell-based qHTS assay (AID 1963594); note: nearly all actives have a fitted effect of over 35% in size
Outline: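 cAMP accumulation in DRD2-HEK293 cells measured by HTRF after 1 h detection; compounds added 10 min before NKH477 (200nM […]) forskolin-analogue stimulation, 30 min at room temperature, with Ro20-1724 present at 0.1 mM final.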

[15] = p53 small molecule agonists, cell-based qHTS assay with human liver microsomes (AID 1963577);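 note: p53 response element beta-lactamase reporter cells with liver microsomes plus NADPH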
Outline: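 In this qHTS, p53 response-element beta-lactamase cells receive test compound together with a microsome/NADPH activating system (0.5 mg/mL final each) and are incubated 16 h at 37 C before LiveBLAzer fluorescence detection.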

[16] = biological target: D(2) dopamine receptor (Homo sapiens) (UniProt P14416); assay: Dopamine D2 receptor (DRD2) small molecule antagonists, cell-based qHTS assay (AID 1963595; active = well fitted inhibition curve with a large enough effect in the signal ratio in the repeat runs, with a control signal flat; the % refers to the signal ratio; note: potency is the fitted concentration of half-maximal effect)
Outline: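 Antagonism was scored as restored cAMP in HEK293-DRD2 cells. These cells were stimulated with 200 nM NKH477 and 12 nM quinpirole for 30 min at room temperature, in the presence of 0.1 mM Ro20-1724.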

[17] = biological target: 5-hydroxytryptamine receptor 2A (Homo sapiens) (UniProt P28223); assay: 5-hydroxytryptamine receptor 2A (HTR2A) small molecule antagonists, cell-based qHTS assay (AID 1963586); note: nearly all actives have a fitted effect of over 45% in size; note: potency is the fitted concentration of half-maximal effect
Outline: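 Antagonist-mode intracellular calcium assay: DOI (4 nM) added after 5 min compound pre-incubation at room temperature to dye-loaded HTR2A-CHO cells. Fluorescence followed for 3 min, sampled every second.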

[18] = cAMP Responsive Elements (CRE) small molecule agonists, cell-based qHTS assay (AID 1963590)
Outline: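 CRE-bla HEK 293T cells in DMEM with 10% dialyzed FBS, NEAA, pyruvate and 25 mM HEPES were plated 18 h at 37 C/5% CO2, then exposed to compounds in DMSO for 3 h before LiveBLAzer B/G FRET substrate addition.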

[19] = biological target: KiSS-1 receptor (Homo sapiens) (UniProt Q969F8); assay: Human kisspeptin (KISS1R) small molecule agonists, calcium flux assay in KISS1R-HEK293 cells (AID 1920064; active = well fitted curve in the direction sought with a large enough effect in the repeat runs; an effect the other way counts as inactive or inconclusive)
Outline: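 HEK293 cells stably expressing human KISS1R were plated 18 h at 37 °C, loaded with calcium dye for 1 h at 37 °C, then given compound by pin tool. Fluorescence (Ex/Em 480/540) was read kinetically for 3 min.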

[20] = p53 small molecule agonists, cell-based qHTS assay (AID 1963582; active = well fitted activation curve with a large enough effect in the signal ratio in the repeat runs, not every such curve was filed as active; the % refers to the signal ratio)
Outline: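 p53RE-bla beta-lactamase reporter cells rested 5 h at 37 C/5% CO2, then received compounds in DMSO by pin transfer and were incubated 16 h at 37 C. LiveBLAzer B/G FRET substrate was loaded for 2 h at room temperature before fluorescence reading.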

Measured: Potency

KiSS-1 receptor (Homo sapiens), sequence (Q969F8 whole entry, looked up): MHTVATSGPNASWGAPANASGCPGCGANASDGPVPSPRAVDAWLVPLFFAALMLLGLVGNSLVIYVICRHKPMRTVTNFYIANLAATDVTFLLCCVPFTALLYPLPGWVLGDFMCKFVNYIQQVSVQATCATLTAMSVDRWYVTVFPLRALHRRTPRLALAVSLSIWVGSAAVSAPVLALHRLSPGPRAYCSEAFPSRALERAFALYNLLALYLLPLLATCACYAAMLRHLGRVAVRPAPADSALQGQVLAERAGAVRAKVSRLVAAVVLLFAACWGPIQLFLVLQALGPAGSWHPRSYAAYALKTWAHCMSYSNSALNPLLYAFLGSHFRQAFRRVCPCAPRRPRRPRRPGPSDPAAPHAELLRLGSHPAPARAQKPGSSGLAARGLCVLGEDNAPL
Beta-2 adrenergic receptor (Homo sapiens), sequence (P07550 whole entry, looked up): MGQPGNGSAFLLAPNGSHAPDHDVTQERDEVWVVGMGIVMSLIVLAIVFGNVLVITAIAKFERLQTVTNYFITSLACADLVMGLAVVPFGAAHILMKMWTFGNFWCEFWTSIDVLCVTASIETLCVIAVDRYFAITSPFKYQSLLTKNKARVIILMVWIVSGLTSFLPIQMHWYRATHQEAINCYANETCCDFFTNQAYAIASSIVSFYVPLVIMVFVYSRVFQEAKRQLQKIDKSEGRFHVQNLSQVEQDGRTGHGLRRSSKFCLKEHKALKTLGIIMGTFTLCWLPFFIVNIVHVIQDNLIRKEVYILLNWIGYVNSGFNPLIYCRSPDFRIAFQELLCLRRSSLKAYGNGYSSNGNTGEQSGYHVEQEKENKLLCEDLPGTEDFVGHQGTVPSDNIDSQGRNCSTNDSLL
Muscarinic acetylcholine receptor M1 (Homo sapiens), sequence (P11229 whole entry, looked up): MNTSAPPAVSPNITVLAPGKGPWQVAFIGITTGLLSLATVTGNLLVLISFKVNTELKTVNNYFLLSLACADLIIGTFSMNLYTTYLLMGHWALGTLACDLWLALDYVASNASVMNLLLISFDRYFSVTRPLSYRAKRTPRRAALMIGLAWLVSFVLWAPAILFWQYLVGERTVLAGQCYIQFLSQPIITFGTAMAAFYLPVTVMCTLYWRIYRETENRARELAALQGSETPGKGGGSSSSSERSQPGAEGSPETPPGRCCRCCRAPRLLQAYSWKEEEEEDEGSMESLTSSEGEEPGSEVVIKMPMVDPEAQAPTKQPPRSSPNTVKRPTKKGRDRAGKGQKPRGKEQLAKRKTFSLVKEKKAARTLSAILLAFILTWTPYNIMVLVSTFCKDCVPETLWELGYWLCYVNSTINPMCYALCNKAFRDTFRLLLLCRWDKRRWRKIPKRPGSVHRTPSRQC
5-hydroxytryptamine receptor 2A (Homo sapiens), sequence (P28223 whole entry, looked up): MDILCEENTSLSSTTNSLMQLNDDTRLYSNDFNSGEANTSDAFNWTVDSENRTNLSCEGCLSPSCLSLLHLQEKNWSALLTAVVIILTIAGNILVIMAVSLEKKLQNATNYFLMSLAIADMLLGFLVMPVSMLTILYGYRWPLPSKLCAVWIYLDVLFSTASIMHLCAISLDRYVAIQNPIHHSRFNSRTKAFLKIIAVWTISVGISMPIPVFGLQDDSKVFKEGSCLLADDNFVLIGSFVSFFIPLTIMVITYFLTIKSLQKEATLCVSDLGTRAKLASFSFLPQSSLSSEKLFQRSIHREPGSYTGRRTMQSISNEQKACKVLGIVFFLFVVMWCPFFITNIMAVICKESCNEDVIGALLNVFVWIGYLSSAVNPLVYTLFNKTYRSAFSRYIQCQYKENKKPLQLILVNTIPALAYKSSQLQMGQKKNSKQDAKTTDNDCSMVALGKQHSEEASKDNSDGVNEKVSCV
D(2) dopamine receptor (Homo sapiens), sequence (P14416 whole entry, looked up): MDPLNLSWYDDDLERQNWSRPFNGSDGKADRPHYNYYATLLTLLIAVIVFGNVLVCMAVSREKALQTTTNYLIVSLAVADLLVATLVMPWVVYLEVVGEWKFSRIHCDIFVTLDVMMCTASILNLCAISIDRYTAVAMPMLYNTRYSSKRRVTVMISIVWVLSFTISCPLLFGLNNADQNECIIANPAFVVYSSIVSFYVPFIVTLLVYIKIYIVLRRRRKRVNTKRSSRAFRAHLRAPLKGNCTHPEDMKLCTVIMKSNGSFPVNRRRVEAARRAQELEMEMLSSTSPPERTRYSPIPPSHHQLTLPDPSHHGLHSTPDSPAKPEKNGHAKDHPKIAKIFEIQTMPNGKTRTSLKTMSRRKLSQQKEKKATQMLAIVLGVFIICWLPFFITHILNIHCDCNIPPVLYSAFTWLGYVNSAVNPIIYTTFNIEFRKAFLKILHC
Gonadotropin-releasing hormone receptor (Homo sapiens), sequence (P30968 whole entry, looked up): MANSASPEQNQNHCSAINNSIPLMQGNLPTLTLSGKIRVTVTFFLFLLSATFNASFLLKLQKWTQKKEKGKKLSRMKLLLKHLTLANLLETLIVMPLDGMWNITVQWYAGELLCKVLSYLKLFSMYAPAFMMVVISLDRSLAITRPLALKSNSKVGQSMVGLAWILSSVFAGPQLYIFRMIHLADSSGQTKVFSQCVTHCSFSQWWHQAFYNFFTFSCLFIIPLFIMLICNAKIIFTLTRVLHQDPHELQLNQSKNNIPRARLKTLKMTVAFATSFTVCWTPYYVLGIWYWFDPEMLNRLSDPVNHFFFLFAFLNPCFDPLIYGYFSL

c1ccc2c(c1)[nH]c1cnccc12
active: [5] 36.4 µM
not listed: [15] | [16] | [17] | [18] | [19] | [20]
inactive: all other assays above

O=C(Nc1ccccc1-c1ccc(Cl)cc1)c1cccnc1Cl
inactive: [1] | [3] | [4] | [15] | [5] | [7] | [11] | [16]
active: [2] 68.6 µM

NC(=O)C(Cl)(Cl)Cl
not listed: [5] | [12] | [13] | [15] | [16] | [19] | [20]
inactive: all other assays above

O=C(O)c1cc(I)cc(I)c1I
not listed: [3] | [12] | [14] | [18] | [20]
inactive: all other assays above

COc1ccc(CN2CCNCC2)c(OC)c1OC
not listed: [3] | [9] | [10] | [11] | [17]
inactive: all other assays above

CC(C)(C)NCC(O)c1cc(Cl)c(N)c(Cl)c1 (stereo not given)
active: [16] 0.0021 µM
not listed: [3] | [9] | [10] | [11] | [13] | [17] | [18]
inactive: all other assays above

CN1CCc2cc(Cl)c(O)cc2[C@H]2c3ccccc3CC[C@@H]21
active: [17] 0.0326 µM
not listed: [3] | [12] | [13] | [16] | [18]
inactive: all other assays above

COCc1cnc(C2=NC(C)(C(C)C)C(=O)N2)c(C(=O)O)c1 (stereo not given)
not listed: [5] | [8] | [14] | [15] | [19] | [20]
inactive: all other assays above

[Cl][Hg][c]1ccccc1
inactive: [19] | [4] | [15] | [5] | [17] | [10]
active: [1] 2.73 µM | [2] 0.969 µM | [6] 4.58 µM | [7] 8.14 µM | [8] 2.89 µM | [9] 49 µM
